The campaign covered roughly 360,000 compounds. About 7,300 (2%) were called active. Many of the other results were omitted from the sample, so actives are more common in it than they were. Unmarked numbers belong to inactive results. No stated cut-off is given here; in the data, active means inhibition above about 50%; inactive means the rest.
Assay: inhibitors of TWEAK-Fn14 signaling, primary screen, luciferase reporter cells, uHTS (AID 1159606)
Details: TWEAK-stimulated Fn14 reporter cells, luciferase luminescence, 8 h; at 10 µM; hits give high values

Row | SMILES | inhibition
1 | CC(C)(C)NC(=O)Cn1cnc2cc([N+](=O)[O-])ccc2c1=O | 83% (active)
2 | CC(=O)NCC(=O)N(C)C(C(=O)Nc1ccc2c(c1)OCCO2)c1ccccc1 (centres undefined) | 7.79%
3 | COc1cc(C(=O)OCC(=O)N(CC(C)C)C2CCS(=O)(=O)C2)ccc1OCC(C)C (centres undefined) | -5.97%
4 | COc1ccc(C2CC(c3cccc(OC)c3)=NN2c2ccc(S(N)(=O)=O)cc2)cc1 (centres undefined) | -3.98%
5 | COc1ccc(CCNC(=O)c2ccccc2-c2ccccc2C(=O)O)cc1OC | 4.96%
6 | Cc1nnsc1C(=O)Nc1cccc(Cl)c1C | -11.4%
7 | COC(=O)c1ccccc1Oc1c(F)c(F)nc(N2CCOCC2)c1F | -14.1%
8 | COC(=O)[C@]12CCCCC=C1N(Cc1ccccc1)C(=O)[C@H](CC(=O)NCc1ccc(C)o1)C2 | 9.51%
9 | COc1cc(C(=O)N2CCN(C)CC2)cc(OC)c1OC | 6.59%
10 | Cc1cccc2sc(N(CCCN(C)C)C(=O)CCS(=O)(=O)c3ccccc3)nc12 | 61.9% (active)
11 | COc1ccc(OC)c(-c2csc(NC(=O)C3=NNC(=O)CC3)n2)c1 | -2.91%
12 | O=C(NCCC1=CCCCC1)c1ccc(-n2cncn2)cc1 | -8.52%
13 | CCC(C)N1C(=O)S/C(=C/c2ccc(Sc3nc4ccccc4[nH]3)o2)C1=O (centres undefined) | 69.5% (active)
14 | CSc1nnc(CNC(=O)c2ccccc2)n1-c1ccc(F)cc1 | 23.6%
15 | COc1ccccc1/C=C/C(=O)NC1CC2CCC1C2 (centres undefined) | -13.3%
16 | CN1c2ccc([N+](=O)[O-])cc2C(C)(C)C12C=Cc1cc(C(=O)O)ccc1O2 (centres undefined) | 0.62%
17 | CCCCCc1c(Cc2ccccc2)ncn1CCc1ccccc1OC | 24.1%
18 | CCOC(=O)C(NS(=O)(=O)c1ccc(C)cc1)(C(F)(F)F)P(=O)(OCC(C)C)OCC(C)C (centres undefined) | 56.7% (active)
19 | O=C(NN=Cc1ccc2c(c1)CCC2)c1ccccc1O | -39.1%
20 | O=C(C1CCCO1)N1CCN(C(=O)C23CC4CC(CC(C4)C2)C3)CC1 (centres undefined) | -24%
21 | CCCCCc1ccc(-c2ccc(C(=O)O)cc2)nc1 | 87.5% (active)
22 | CCOC(=O)CCc1c(C)c2ccc(OCc3nn[nH]n3)c(C)c2oc1=O | 11.4%
23 | CC(CN1CCCCC1)OC(=O)c1ccccc1Cl (centres undefined) | 16.6%

Row | SMILES | inhibition
24 | CC(=O)c1ccc(NC(=O)C(C)N(C)CC(=O)Nc2ccccc2Cl)cc1 (centres undefined) | -3.04%
25 | CC1CCCCC1NC(=O)COc1ccc(C#N)cc1 (centres undefined) | 2.53%
26 | O=S(=O)(c1ccccc1)N1CN(Cc2ccc(F)cc2)c2nc3ccccc3nc21 | 11%
27 | Cc1cc(SCC(=O)c2ccccc2)nc(SCC(=O)c2ccccc2)n1 | 53.9% (active)
28 | Cc1noc(C)c1C(=O)N(CC(=O)NC1CCCC1)Cc1ccccc1F | -13.7%
29 | CCOc1ncccc1C(=O)Nc1ccc(S(=O)(=O)Nc2nc(C)cc(C)n2)cc1 | -19.9%
30 | CSc1ccccc1NC(=O)COC(=O)CCCOc1ccc(C)cc1 | -5.19%
31 | C=CCn1nc(C(=O)OCC)cc1-c1sc(NC(=O)c2ccccc2)nc1C | 32.2%
32 | C#CCNc1ccc(C(=O)OCC)cc1 | -3.49%
33 | COc1ccc(OC)c(C(=O)NC2CCCc3c2cnn3-c2cc(C)cc(C)c2)c1 (centres undefined) | -50.2%
34 | COc1cc(NC(=O)COc2ccccc2Cl)ccc1NC(=O)C(C)C | -5.09%
35 | CC(=O)c1sc(N/N=C/c2ccc(C(C)C)cc2)nc1C | -16.6%
36 | COc1ccc(NC(=O)/C(Cl)=C(/Cl)S(=O)Cc2ccc(C)cc2)cn1 (centres undefined) | 97.5% (active)
37 | CCOc1ccc(CCN2C(=O)C(=O)N([C@@H](Cc3ccc(O)cc3)CN3CCC[C@H]3CN3C(=O)C(=O)NC[C@@H]3CC(C)C)C[C@@H]2Cc2ccccc2)cc1 | 20.7%
38 | O=C(NCCc1ccccn1)c1ccc(COc2ccccc2)o1 | -2.18%
39 | COc1ccccc1CNc1nc(Nc2ccccc2Cl)c2sccc2n1 | 61.9% (active)
40 | CN(C)/C=C/c1c(C#N)c(=O)ncn1Cc1ccccc1 | 1.93%
41 | COc1cccc(-c2cc3nc(NCCOc4ccccc4Cl)n(C)c(=O)c3s2)c1 | 15.1%
42 | O=C(CCS(=O)(=O)c1ccccc1)Nc1nc2c(s1)CCCC2 | 22%
43 | Cc1cccc(NC(=S)N2CCC(C(=O)c3ccc(F)cc3)CC2)c1 | -7.96%
44 | COc1ccc(N2C(=O)CCC(C(=O)Nc3ccccn3)C2c2ccc(OC)c(OC)c2)cc1 (centres undefined) | 2.83%
45 | CC1CCCCC1NC(=O)/C(C#N)=C/C=C/c1ccccc1[N+](=O)[O-] (centres undefined) | 84.9% (active)
46 | O=c1c2ccccc2c(-c2ccc(F)cc2)nn1-c1ccc(C(F)(F)F)cc1 | -4.84%

Row | SMILES | inhibition
47 | CCn1c(N)c(Br)c(=O)[nH]c1=O | 9.55%
48 | OCCC#Cc1ccc(N2C(c3ccsc3)=Cc3ccc(F)cc3C2c2c[nH]c3ccccc23)cc1 (centres undefined) | 11.2%
49 | COc1ccc(CCN2CC(C(=O)NCCN3CCNC3=O)CCC2=O)cc1 (centres undefined) | -4.1%
50 | O=[N+]([O-])c1cc2ccccc2nc1-c1ccccc1 | -7.41%
51 | CC(=O)c1ccc(N2Cc3ccccc3C2)cc1 | 50.8% (active)
52 | O=C(NCCOc1ccccc1)c1ccccc1F | 30.7%
53 | O=c1oc2ccccc2cc1-c1csc(Nc2ccc(O)cc2)n1 | 82.7% (active)
54 | O=C(O)C(F)(F)C(NCc1ccccc1)c1ccccc1 (centres undefined) | -8.01%
55 | O=C(NNC(=O)c1cccc(S(=O)(=O)Nc2ccc(Cl)cc2)c1)c1ccc(=O)[nH]c1 | 12.3%
56 | CCCc1ccc(-c2c(C)sc(NC(=O)c3ccnn3C)c2C#N)cc1 | 13.3%
57 | COCCCn1c(-c2cccs2)nc2nc3ccccc3nc21 | 34.3%
58 | O=c1c2sccc2nc(SCc2cc(=O)n3ccccc3n2)n1-c1ccc(Br)cc1 | -8.13%
59 | CC1Sc2ccc(S(=O)(=O)CCC(=O)NCc3ccccc3Cl)cc2NC1=O (centres undefined) | 0.42%
60 | CC1(C)Oc2ccc3ccc(=O)oc3c2/C(=C/NCCO)C1=O | 4.08%
61 | Cc1cc(N2C(=O)c3ccc(C(=O)NCc4ccccc4)cc3C2=O)no1 | -3.3%
62 | COc1ccc(C(=O)NCC[N+](C)(C)C)cc1 | 7.64%
63 | O=C1CC(c2ccccc2)C(c2ccccc2)=NN1 (centres undefined) | -8.4%
64 | c1ccc(Cc2c(-c3ccco3)nc3c4ccccc4ccn23)cc1 | 57.8% (active)
65 | Oc1c(Br)cccc1/C=N/Nc1c(F)c(F)c(F)c(F)c1F | 71.5% (active)
66 | COc1ccc(C(C)NC(=S)NC2CCCCC2)cc1OC (centres undefined) | 10.8%
67 | CC(C)=C(NC(=O)c1ccco1)C(=O)NCCc1nc2ccccc2[nH]1 | 83.7% (active)
68 | CC(=O)c1c(C)n(-c2ccc(N(C)C)cc2)c2ccc(OCC(N)=O)cc12 | 57.5% (active)
69 | Fc1ccc(-c2ccc(CNCc3ccccn3)o2)cc1Cl | -29.9%

Row | SMILES | inhibition
70 | CCc1cccc(C)c1N(C(=O)Cn1c(CO)nc2ccccc21)C(C)COC (centres undefined) | -17.5%
71 | O=S(=O)(c1ccc(F)cc1)N1CCN=C1SCc1cccc(F)c1 | -11.2%
72 | CC1=CC=CC2=N/C(=N\S(=O)(=O)c3ccc(F)cc3F)c3ccccc3CN12 | -4.26%
73 | O=C(NCC(c1cccs1)N1CCOCC1)c1cc(Cl)ccc1[N+](=O)[O-] (centres undefined) | 7.3%
74 | Cc1ccc(Cl)cc1N1CCN(C(=O)c2cccc3c(=O)c(C)c(-c4ccccc4)oc23)CC1 | 40.6%
75 | CCCCn1c(N)c(N(CCOC)C(=O)CSCC(=O)Nc2cccc(C)c2)c(=O)[nH]c1=O | 4.51%
76 | S=C(Nc1ccccc1)Nc1ccc2ccccc2c1 | 0.33%
77 | COc1ccc2c(c1OC)C(=O)OC2Nc1nc(-c2ccccc2)cs1 (centres undefined) | 66.1% (active)
78 | CS(=O)(=O)N(CC(=O)N1CCN(Cc2ccccc2)CC1)c1ccc2c(c1)OCCO2 | 14.7%
79 | CCCS(=O)(=O)NC(=O)C1(C)CCCN(C(=O)c2cccs2)C1 (centres undefined) | -4%
80 | OC[C@@H]1CN(Cc2ccc(-c3ccccc3)cc2)C[C@H](n2cnc3c(NC4CCCC4)ncnc32)O1 | 69.7% (active)
81 | Brc1ccccc1/C=N/Nc1nc2ccccc2o1 | -8.62%
82 | O=C(CCCN1C(=O)C(c2ccccc2)Oc2cccnc21)Nc1ccccc1Br (centres undefined) | -8.78%
83 | Cc1ccc(C2=NN(C(=O)CSc3nc(N)cc(N)n3)C(c3ccco3)C2)cc1 (centres undefined) | 9.43%
84 | O=C(CN1CCN(c2ccccc2F)CC1)c1ccc2c(c1)OCO2 | -7.75%
85 | Cc1cc(C)cc(OCC(=O)O/N=C(\N)Cc2ccc([N+](=O)[O-])cc2)c1 | -9.61%
86 | CC1(C(=O)NS(=O)(=O)c2ccc(C#N)cc2)CCN1C(=O)CC1CCCC1 (centres undefined) | 1.67%
87 | O=C(Nc1ccn(Cc2ccccc2F)n1)c1ccc(COc2ccc(Cl)cc2Cl)o1 | 33.4%
88 | COc1ccc(-c2cn3ccc(C)cc3n2)cc1 | 81.6% (active)
89 | O=C(Nc1ccccc1)Nc1nnc(COc2ccccc2F)s1 | -8.31%

— PubChem BioAssay AID1159606 (Sanford-Burnham Center for Chemical Genomics, 2016)
